Records with an inconclusive call do not appear. Activity calls are given as the source filed them. Calls come from the whole dose curve.
Experiment: qHTS assay to identify small molecule agonists of the AP-1 signaling pathway - cell viability counter screen (AID 1159525); note: nearly all actives have a fitted effect of over 55% in size
Settings: ME-180 (cervical carcinoma) AP-1-bla cells viability, ATP luminescence, 5 h; series mostly up to 76.8 µM; viability change, negative = cytotoxic: at the top concentration
Source text: National Center for Advancing Translational Sciences [NCATS]
NIH Chemical Genomics Center [NCGC]
U.S. Environmental Protection Agency [EPA]
National Institutes of Environmental Health Sciences [NIEHS]
National Toxicology Program [NTP]
U.S. Food and Drug Administration [FDA]
Activator protein-1 (AP-1), a transcription factor, plays an important role in tumor genesis by regulating genes involved in cell proliferation, differentiation, apoptosis, and angiogenesis. AP-1 activity is induced by a complex network of signaling pathways that involves extracellular signals, such as growth factors. The AP-1 protein complex formed from c-Fos and c-Jun binding to the AP-1 response element results in transcriptional activation of genes containing such elements within their promoter.
Low molecular weight molecules have been discovered and developed to modulate various components of these signaling pathways, for example, MAP kinase inhibitors. However, many points of pathway modulation remain untested due to the lack of chemical probes making this signaling locus of general interest.
Using a beta-lactamase reporter-gene under control of the AP-1 response element, a cell-based assay [CellSensor(TM) AP-1-bla ME-180 developed by Invitrogen Corp.] was used to measure EGF-induced signaling. The Tox21 10K library compounds were measured for their ability to positively modulate the action of EC50 EGF on reporter gene activity. Compounds were screened in a 15-pt titration series in 1536-well format. The cytotoxicity of the Tox21 compound library against this cell line was tested in parallel by measuring the intra cellular ATP content in the same wells.
Tox21 Assay Protocol Summary:
2500 cells/5uL in Opti-MEM medium containing 0.5% dialyzed FBS, 0.1 mM NEAA, 1 mM sodium pyruvate and 10 mM HEPES was dispensed into 1536-well black wall/clear bottom plates using a Multidrop dispenser and cells were cultured at 37 degrees Celsius overnight. Next day 23 nL of compounds dissolved in DMSO, positive controls or DMSO were delivered to each well using a pin tool. The plates were incubated at 37 degrees Celsius for 5 hours. 1 uL of LiveBLAzerTM B/G FRET substrate (Solution A+B+C+D) was added to each well using a Flying Reagent Dispenser. After incubated at room temperature for 2.5 hours the plates were measured on an EnVision plate reader at Excitation 405nm, Emission1=460nm and Emission 2=530nm. The %Activity was determined from the ratio of 460nm/530nm.
After the plates were read for Beta-Lactamase assay on Envision; 3 ul Cell Titer Glo (Promega) was added to measure the cytotoxicity and the plates were then incubated at RT in dark for 30 min. The luminescence was read on ViewLux (Perkin Elmer, Shelton, CT) using 6 sec exposure. ViewLux data was expressed as relative luminescence units.
For primary data analysis, raw plate reads for each titration point were first normalized relative to […] EGF control (100%) and DMSO only wells (basal, 0%).
For primary data analysis for viability assay, raw plate reads for each titration point were first normalized Tetra n-octyl ammonium bromide control (-100%) and DMSO (control, 100%).
For `CCCOC(=O)C(C)O` (stereo not given), the “viability change, negative = cytotoxic” value was -16.1% (inactive).
For `N[C@@H](CCC(=O)N[C@@H](CS)C(=O)NCC(=O)O)C(=O)O`, the viability change, negative = cytotoxic was 4.13% [at 15.8 µM] (inactive).
For `CCCCCOC(=O)CCC`, the “viability change, negative = cytotoxic” value was -0.0879% (inactive).
With `CCOC(=O)CC(=O)c1ccccc1` the “viability change, negative = cytotoxic” value was -0.812% (inactive).
In the case of `N#Cc1ccc(C(=O)O)cc1`, the “viability change, negative = cytotoxic” value is reported as -3.07% (inactive).
In the case of `O=C(O)c1cc(Br)c(O)c(Br)c1`, the “viability change, negative = cytotoxic” value is reported as -4.22% (inactive).
With `CCCC/C=C/C=C\C=O` the “viability change, negative = cytotoxic” value was 0.304% (inactive).
With `COC(=O)C1CC(=O)C(C(=O)OC)CC1=O` (stereo not given) the viability change, negative = cytotoxic was 2.24% [at 6.97 µM] (inactive).
For `O=C(OCC(COC(=O)c1cccnc1)(COC(=O)c1cccnc1)COC(=O)c1cccnc1)c1cccnc1`, the “viability change, negative = cytotoxic” value was 1.46% [at 35.3 µM] (inactive).
With `O=C(CCNNC(=O)c1ccncc1)NCc1ccccc1` the “viability change, negative = cytotoxic” value was 2.6% [at 35.3 µM] (inactive).
For `CC(CN)CC(C)(C)CCN` (stereo not given), the “viability change, negative = cytotoxic” value was 4.35% [at 200 µM] (inactive).
For `O=C1c2ccccc2C(=O)N1CCl`, the “viability change, negative = cytotoxic” value was -3.53% (inactive).
With `On1nnc2ccccc21` the “viability change, negative = cytotoxic” value was 0.172% (inactive).
For `COc1ccc2c(c1)C(=O)N(CCc1ccc(S(=O)(=O)NC(=O)NC3CCCCC3)cc1)C(=O)C2(C)C`, the “viability change, negative = cytotoxic” value was -1.86% [at 35.3 µM] (inactive).
For `CC(=C(CCOC(=O)C(C)C)SSC(CCOC(=O)C(C)C)=C(C)N(C=O)Cc1cnc(C)nc1N)N(C=O)Cc1cnc(C)nc1N`, the “viability change, negative = cytotoxic” value was 2.83% [at 35.3 µM] (inactive).
In the case of `COc1ccc2c(c1OC)C(=O)O[C@@H]2[C@H]1c2c(cc3c(c2OC)OCO3)CCN1C`, the “viability change, negative = cytotoxic” value is reported as 3.47% [at 35.3 µM] (inactive).
For `Cc1cc(Cl)c(C)cc1Cl`, the “viability change, negative = cytotoxic” value was 1.07% (inactive).
With `Cc1ccc2ccc(Cl)cc2n1` the “viability change, negative = cytotoxic” value was -0.606% [at 35.3 µM] (inactive).
In the case of `CCO[Si](CCCS)(OCC)OCC`, the “viability change, negative = cytotoxic” value is reported as 2.72% (inactive).
With `CO[C@@H]1[C@@H](OC(N)=O)[C@@H](O)[C@H](Oc2ccc3c(O)c(NC(=O)c4ccc(O)c(CC=C(C)C)c4)c(=O)oc3c2C)OC1(C)C` the “viability change, negative = cytotoxic” value was 2.84% [at 35.3 µM] (inactive).
For `COc1ccc(S(=O)(=O)N2c3ccc(Cl)cc3[C@@](O)(c3ccccc3Cl)[C@H]2C(=O)N2CCC[C@@H]2C(N)=O)cc1OC`, the “viability change, negative = cytotoxic” value was -13.1% [at 35.3 µM] (inactive).
In the case of `CC(=O)Nc1cccc(C)c1`, the “viability change, negative = cytotoxic” value is reported as 6% (inactive).
With `CC(C)C[C@H](NC(=O)CNC(=O)[C@H](Cc1ccc(O)cc1)NC(=O)[C@H](CO)NC(=O)[C@H](Cc1c[nH]c2ccccc12)NC(=O)[C@H](Cc1cnc[nH]1)NC(=O)[C@@H]1CCC(=O)N1)C(=O)N[C@@H](CCCN=C(N)N)C(=O)N1CCC[C@H]1C(=O)NCC(N)=O` (stereo in doubt) the “viability change, negative = cytotoxic” value was -1.62% [at 35.3 µM] (inactive).
With `OCCN(CCO)c1cccc(Cl)c1` the “viability change, negative = cytotoxic” value was -0.589% (inactive).
With `CCCC(=O)C(C)=O` the “viability change, negative = cytotoxic” value was 4.85% (inactive).
For `COCCOC(=O)C1=C(C)NC(C)=C(C(=O)OC(C)C)C1c1cccc([N+](=O)[O-])c1` (stereo not given), the “viability change, negative = cytotoxic” value was -30% [at 35.3 µM] (inactive).
With `CC(CO)c1ccccc1` (stereo not given) the “viability change, negative = cytotoxic” value was -1.21% (inactive).
In the case of `CC(=O)OC(C)OC(=O)C(C)c1ccc(-c2ccccc2)c(F)c1` (stereo not given), the “viability change, negative = cytotoxic” value is reported as 3.24% [at 35.3 µM] (inactive).
With `CC1=CCC(C(C)C)=CC1` the “viability change, negative = cytotoxic” value was -6.3% (inactive).
In the case of `CC(CC=O)CCCC(C)(C)O` (stereo not given), the “viability change, negative = cytotoxic” value is reported as 1.91% (inactive).
For `O=S(=O)(O)CCN1CCN(CCO)CC1`, the “viability change, negative = cytotoxic” value was 12% (inactive).
In the case of `COCCOCCOCCOCCO`, the “viability change, negative = cytotoxic” value is reported as 2.64% (inactive).
In the case of `NC(CO)C(=O)NNCc1ccc(O)c(O)c1O` (stereo not given), the “viability change, negative = cytotoxic” value is reported as 5.93% [at 35.3 µM] (inactive).
With `c1ccc2nccnc2c1` the “viability change, negative = cytotoxic” value was -11% (inactive).
In the case of `Cc1ccc(C=O)cc1C`, the “viability change, negative = cytotoxic” value is reported as -3.44% (inactive).
In the case of `CC(C)=O`, the “viability change, negative = cytotoxic” value is reported as -1.64% (inactive).
In the case of `CCC(C)NC(N)=O` (stereo not given), the “viability change, negative = cytotoxic” value is reported as 2.03% (inactive).
In the case of `C[C@H](N)[C@H](O)c1cccc(O)c1`, the “viability change, negative = cytotoxic” value is reported as 3.94% [at 35.3 µM] (inactive).
In the case of `Cc1[nH]cnc1-c1ccc(Cl)cc1`, the “viability change, negative = cytotoxic” value is reported as 0.829% [at 35.3 µM] (inactive).
With `O=S(=O)(O)c1ccc2cc(O)c(S(=O)(=O)O)cc2c1` the “viability change, negative = cytotoxic” value was 1.7% (inactive).

From PubChem BioAssay (Tox21)
